# Assay results taken from PubChem BioAssay AID687020 (Broad Institute, 2013).
# The campaign covered roughly 1,400 compounds. About 100 (7.1%) were called active. No rule for the calls is given here. The list is a sample of the results. Entries that show only a call come without a potency. Potency and affinity values are given separately.
# Assay: viability loss in Vero cells – cell-based, plate reader, cherry-pick samples, cytotoxicity control, dose response (AID 687020);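 also: compounds incubated with cells for three days before luminescence read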
# Conditions: series mostly up to 19.5 µM
row,SMILES,outcome
1,O=C(CN1CCN(Cc2ccccc2)CC1)NNC(=O)c1ccccc1,inactive
2,CCCNC(=O)C(Cc1ccc(I)cc1)NC(=O)c1ccc(C#N)cc1 (configuration not stated),inactive
3,Cc1ccnc(NC(=O)C(Cc2ccccc2)NC(=O)c2ccccc2)c1 (configuration not stated),inactive
4,Cc1cn([C@H]2C[C@H](O)[C@@H](CNCc3ccc4ncccc4c3)O2)c(=O)[nH]c1=O,inactive
5,CCOc1ccc(N(CC(=O)Nc2cccc(C)c2)S(C)(=O)=O)cc1,inactive
6,CCN(CC)S(=O)(=O)c1ccc(NC(=O)COC(=O)CNC(=O)C2CCCCC2)cc1,inactive
7,CCCc1cc(=O)oc2c(C)c(OCC(=O)N3C[C@H]4C[C@@H](C3)c3cccc(=O)n3C4)ccc12,inactive
8,Cc1c(C)c2c(OCC(=O)N3CCC(O)CC3)cc3c(c2oc1=O)CCC(C)(C)O3,inactive
9,C[C@@H]1CN([C@H](C)CO)C(=O)c2cc(NC(=O)Nc3ccc(C(F)(F)F)cc3)ccc2O[C@@H]1CN(C)Cc1ccccc1,inactive
10,COc1ccccc1N1CCN(C(=O)c2cc(S(=O)(=O)N3CCCCC3)ccc2C)CC1,inactive
11,CC(C)(C)OC(=O)C(Cc1ccc(OC(C)(C)C)cc1)NC(=O)CNC(=O)OCc1ccccc1 (configuration not stated),inactive
12,O=C(Nc1ccn(CC(=O)N2CCN(c3ccccn3)CC2)c(=O)n1)OCc1ccccc1,inactive
13,Cc1cccc(NC(=O)c2cccc(S(=O)(=O)N(C)C3CCCCC3)c2)n1,inactive
14,CCCC/C=C/c1cccc2nncn12,inactive
15,COc1cccc(-c2nc3nc(C)cc(C)n3c2NC2CCCC2)c1,inactive
16,CCC(=O)Nc1cc(C(=O)OCc2ccc(C(=O)Oc3ccccc3)cc2)ccc1C,inactive
17,O=C([C@@H]1[C@@H](CO)[C@@H]2Cn3c(cccc3=O)[C@H]1N2C(=O)CC1CC1)N1CCCCC1,inactive
18,CCCCNC(=O)c1onc(CS(=O)(=O)c2ccccn2)c1C(=O)NCCCC,inactive
19,COc1ccc([C@H]2/C=C\CN(C(=O)c3ccc(C)cc3)[C@@H](C)C(=O)N2Cc2ccc(F)cc2)cc1,inactive
20,O=C(N[C@H](Cc1ccccc1)C(=O)NC1CCCCC1)[C@H]1O[C@@H](n2ccc(=O)[nH]c2=O)[C@H](O)[C@@H]1O,inactive
21,COC(=O)c1ccc2nc(C3CCCCC3)c(Cc3ccccc3OC)n2c1,inactive
22,COC(=O)c1ccc2nc(-c3ccc(C#N)cc3)c(Cc3cccc(F)c3)n2c1,inactive
23,CCN1CCN(CCc2nc3cc(NC(=O)COc4ccc(Cl)cc4)ccc3n2C)CC1,inactive
24,CCN1C(=NCCc2c[nH]c3ccccc23)N[C@@H](c2ccccc2)[C@H](C(=O)OC)[C@H]1C,inactive

row,SMILES,outcome
1,NCc1csc(NC(=O)Nc2cccc(Cl)c2)n1,inactive
2,COC(=O)[C@]12CCCCC=C1N(Cc1cccc3ccccc13)C(=O)[C@H](CC(=O)N1CCOCC1)C2,inactive
3,COC(=O)[C@]12CCCCC=C1N(Cc1cccc3ccccc13)C(=O)[C@H](CC(=O)NCCC(C)C)C2,inactive
4,COc1ccc(S(=O)(=O)Nc2ccc3c(c2)C(=O)N([C@@H](C)CO)C[C@H](C)[C@H](CN(C)C(=O)Nc2ccc(C(F)(F)F)cc2)OCCCC[C@H](C)O3)cc1,inactive
5,CC(NC(=O)CN1CCCC1)c1ccccc1 (configuration not stated),inactive
6,Cc1cc(C)c2[nH]c(C(=O)Nc3ccc4c(c3)OCO4)cc2c1,inactive
7,Cc1cccc(OCCn2c(=O)n(C)c3ccccc32)c1,inactive
8,Cc1oc2cc3oc(=O)c(CCC(=O)NCCCn4ccnc4)c(C)c3cc2c1C,inactive
9,Cc1c(C)c2cc(Cl)c(OCC(=O)NCCCN3CCCC3=O)cc2oc1=O,inactive
10,COc1ccc(CN(CCC(c2ccccc2)C2CCOC(C)(C)C2)C(C)=O)cc1 (configuration not stated),inactive
11,Cc1ccc(C2(C)NC(=O)N(CC(=O)Nc3ccccc3C(=O)NC3CCCC3)C2=O)cc1 (configuration not stated),inactive
12,Cc1cccc(C(=O)NC2CCN(CC(=O)Nc3cccc(Cl)c3)CC2)c1,inactive
13,O=S1(=O)CCOCCCN1Cc1ccccc1Br,inactive
14,CN1C(=O)c2cc(NC(=O)Cc3cccs3)ccc2OC[C@@H]2O[C@H](CC(=O)NCC3CCCCC3)CC[C@H]21,inactive
15,CC(=O)N1CC2(C1)[C@H](c1ccc(-c3ccc(C#N)cc3)cc1)[C@@H](CO)N2C(=O)C1CC1,inactive
16,CCCCN1C(Nc2ccccc2)=NC[C@@H]1Cc1ccccc1,inactive
17,O=C(Nc1ccccc1)c1ccccc1CSc1ccccc1,inactive
18,O=C(Cc1cccc(C(F)(F)F)c1)Nc1ccc(S(=O)(=O)N2CCCC2)cc1,inactive
19,O=S(=O)(c1cccc(C(F)(F)F)c1)N1CCN(CC(O)COCc2ccccc2)CC1 (configuration not stated),inactive
20,CC1(C#N)c2ccccc2C(Br)=CN1C(=O)c1ccccc1 (configuration not stated),inactive
21,COc1ccc(NC(=O)C2CCC(CNS(=O)(=O)c3cccs3)CC2)cc1OC (configuration not stated),inactive
22,O=C1Nc2ccccc2SC1c1ccccc1 (configuration not stated),inactive
23,COc1ccc(-c2nc3ccc(C)cn3c2Cc2cccc(F)c2)cc1OC,inactive
